Source: PubChem BioAssay
Rows were chosen to be rich in hits. Some 1.9% of all compounds tested hit in one or more screens of this group.
LYPLA2 counter = counter-screen for PME1 inhibitors: inhibitors of human LYPLA2; 0.38% of 320,000 active; O95372; inhibition, % at 5.9 µM; recombinant LYPLA2, FP-Rh probe fluorescence polarization; AID 2177;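 active means inhibition above the screen-wide mean plus 3 SD, limit set per campaign, cut at about 26% in these data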;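 further: 0% = LYPLA2 with DMSO and 100% = wells lacking LYPLA2 enzyme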
PME-1 inh = PME-1 (human) inhibition; Q9Y570; recombinant PME-1, FP-Rh probe fluorescence polarization; inhibition, % at 5.9 µM; 0.53% of 320,000 active; AID 2130;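 active means inhibition above the campaign mean of all compounds plus 3 SD, cut at about 26% in these data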;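 further: competitive labeling of PME-1 active site by serine hydrolase directed probe; 0% = PME-1 with DMSO and 100% = wells lacking PME-1 enzyme; inhibitors block probe labeling so polarization falls and inhibition rises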
Target sequence (Q9Y570 whole entry, looked up): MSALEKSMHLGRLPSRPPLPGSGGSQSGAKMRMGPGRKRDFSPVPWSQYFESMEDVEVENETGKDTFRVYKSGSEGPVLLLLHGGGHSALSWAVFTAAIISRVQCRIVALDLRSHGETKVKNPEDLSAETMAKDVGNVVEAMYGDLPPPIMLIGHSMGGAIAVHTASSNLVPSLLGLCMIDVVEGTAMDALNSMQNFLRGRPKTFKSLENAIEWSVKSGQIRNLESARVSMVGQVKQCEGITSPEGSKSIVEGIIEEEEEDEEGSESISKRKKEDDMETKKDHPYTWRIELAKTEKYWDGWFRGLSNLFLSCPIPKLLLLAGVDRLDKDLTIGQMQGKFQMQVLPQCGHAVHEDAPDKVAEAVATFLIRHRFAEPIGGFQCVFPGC
LYPLA1 inh = blocks human lysophospholipase 1, a PME1 counter-screen; O75608; recombinant LYPLA1, FP-Rh probe fluorescence polarization; inhibition, % at 5.9 µM; 0.16% of 320,000 active; AID 2174;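 active means inhibition above the mean of all tested compounds plus 3 SD, set per campaign, cut at about 14% in these data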;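 further: inhibitors block serine hydrolase probe labeling of LYPLA1 so polarization falls; 0% = enzyme with DMSO and 100% = wells lacking LYPLA1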
Target sequence (O75608 whole entry, looked up): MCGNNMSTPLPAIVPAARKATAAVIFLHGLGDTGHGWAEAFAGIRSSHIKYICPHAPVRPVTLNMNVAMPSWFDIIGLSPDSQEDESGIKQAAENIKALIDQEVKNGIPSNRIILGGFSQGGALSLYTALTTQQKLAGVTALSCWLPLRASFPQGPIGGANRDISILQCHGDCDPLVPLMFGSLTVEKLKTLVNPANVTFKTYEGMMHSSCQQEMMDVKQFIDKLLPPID
PREPL inhibitor = human PREPL enzyme inhibition; inhibition, % at 5.96 µM; 0.68% of 320,000 active; recombinant PREPL, fluorescence polarization activity-based probe; Q4J6C6; in the data active means inhibition above about 43%;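 further: 0% = enzyme with DMSO and 100% = wells lacking enzyme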
Fam108B inh = counter-screen for RBBP9 inhibitors: inhibitors of mouse Fam108B | recombinant Fam108B, FP-Rh probe fluorescence polarization | inhibition, % at 9.51 µM | 0.33% of 300,000 active;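 active means inhibition above the screen mean inhibition plus 3 SD, computed separately per campaign, cut at about 18% in these data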;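 further: inhibitors lower polarization as less probe binds the enzyme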
GSTO1 inh = counter-screen for RBBP9 inhibitors: inhibitors of human GSTO1; P78417; recombinant GSTO1, activity-based probe fluorescence polarization; inhibition, % at 5.96 µM; 1.1% of 300,000 active;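 active means inhibition above the campaign mean inhibition plus 3 SD, cut at about 35% in these data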;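 further: 0% = GSTO1-1 with DMSO and 100% = wells lacking GSTO1-1 enzyme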
GSTO1 confirm = confirmation of human GSTO1 inhibitors | shares compounds with GSTO1 inh | recombinant GSTO1, probe fluorescence polarization | inhibition, % at 5.96 µM | 54% of 2,400 active | AID 2176;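 active means inhibition above the primary screen's cutoff, its mean inhibition plus 3 SD, cut at about 35% in these data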;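 further: loss of polarization as inhibitors block binding of rhodamine sulfonate ester activity probe; 0% = GSTO1 with DMSO and 100% = wells lacking GSTO1 enzyme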
GSTO1 ABPP inh = inhibitors of recombinant human GSTO1; shares compounds with GSTO1 inh; inhibition, % at 1 µM; gel ABPP SE-Rh probe fluorescence; 30% of 130 active;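 active means inhibition of the enzyme GSTO1 above about 75%, limit read from the data; inactive means inhibition below that limit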
* = called active by the depositor; / = not tested or not shown; ! = not active in a repeat.

SMILES | LYPLA2 counter | PME-1 inh | LYPLA1 inh | PREPL inhibitor | Fam108B inh | GSTO1 inh | GSTO1 confirm | others
CCCCCCc1c(O)c2ccccc2[nH]c1=O | 4 | 0 | 1 | 1 | 3 | -2 | /
COc1cc2c(cc1NC(=O)CSc1nnc(Cc3cccs3)n1C)oc1ccccc12 | -4 | 4 | 2 | 16 | -4 | 46* | 26
CC(NC(=O)COC(=O)c1ccc(OCC2CCCO2)cc1)c1ccccc1Cl (stereo not given) | 0 | 2 | 1 | 9 | / | / | /
CCC1CCCCN1C(=O)CCC(=O)Nc1nnc(C(F)(F)F)s1 (stereo not given) | 2 | 1 | -3 | 4 | -1 | -3 | /
COc1ccc2nc(-n3c(C)ccc3C)sc2c1 | -5 | -3 | 1 | 11 | 0 | 20 | /
O=S(=O)(c1ccc2ccccc2c1)N(CC1CO1)c1ccccc1 (stereo not given) | -2 | 5 | -5 | -7 | 1 | 70* | 92* | GSTO1 ABPP inh=26
CC1(OC(=O)C2CCCC2)C(=O)C=C2C=C3CCCCN3C=C2C1=O (stereo not given) | 6 | 4 | 2 | 7 | 11 | 51* | 11
COc1ccc(Nc2cc(C)c3c(O)cccc3n2)cc1 | 4 | 16 | 1 | 15 | 5 | 7 | /
Cc1nc2c(O)cccc2cc1CO | -1 | 1 | -2 | 21 | 2 | 50* | 4
CCN(CC)c1ccc(N=Cc2c(C)[nH]c3ccccc23)cc1 | -4 | 7 | -2 | 28 | 4 | 56* | 5
CS(=O)(=O)c1ccc(C(=O)N2CCN(Cc3ccccc3)CC2)cc1 | -2 | -1 | 2 | 13 | 4 | -4 | /
O=C(N/N=C/c1cc(Br)c(Br)o1)c1cccnc1 | 5 | -4 | -2 | 9 | 5 | 44* | 15
O=C(/C(=N/N=C/c1ccc(O)c(O)c1O)c1ccccc1)c1ccccc1 | -15 | 16 | -14 | 22 | 13 | 50* | -4
O=C1C=C(O)c2c(O)cccc2C1=O | 12 | 7 | 1 | 10 | 6 | 38* | 32
O=C(CSc1nnc(-c2ccc(Cl)cc2Cl)n1C1CCCCC1)NC1CCS(=O)(=O)C1 (stereo not given) | -3 | 1 | -1 | 1 | -3 | 45* | 4
O=C(CCl)N1CCCC1c1ccc2c(c1)OCCO2 (stereo not given) | 1 | -7 | -3 | 2 | -1 | 55* | 70* | GSTO1 ABPP inh=7
COc1ccc(-c2nn(Cc3ccccc3)cc2C(=O)N2CCN(c3ncccn3)CC2)cc1 | 0 | 7 | 0 | 27 | / | / | /
O=[N+]([O-])c1ccc(Cl)c(S(=O)(=O)NCCc2ccccn2)c1 | / | / | / | -2 | / | / | /
CC(=O)Nc1ccc(NC(=O)C(=O)N/N=C/c2cccnc2)cc1 | -1 | -4 | 1 | 4 | 0 | 6 | /
C#Cc1ccc([C@H]2C=C(C(=O)N3CCN(Cc4ccc5c(c4)OCO5)CC3)O[C@@H](OCC)[C@@H]2CCCO)cc1 | 3 | 3 | 1 | 19 | -4 | 6 | /
O=S(=O)(Nc1ccc(O)c2ccccc12)c1ccc(F)cc1 | 6 | 4 | 1 | 1 | 5 | 64* | 11
Cc1cc(C)c[n+](-c2nc3ccccc3nc2C(=C=[N-])C#N)c1 | -2 | 7 | 3 | -2 | 3 | 45* | 29
CCCC[n+]1ccn(C2=C([O-])c3ccccc3C(=O)/C2=N\S(=O)(=O)c2ccc(Br)cc2)c1 | 4 | 5 | -2 | 29 | 3 | 78* | 74*
Cc1ccc(Cl)cc1NC(=O)CCC(=O)O | 6 | 2 | -2 | 14 | 3 | 64* | 7
Cc1ccccc1C(=O)N1CCC(C(=O)OCc2nc(N)nc(Nc3ccccc3)n2)CC1 | 4 | 5 | -3 | 0 | / | / | /
SMILES | LYPLA2 counter | PME-1 inh | LYPLA1 inh | PREPL inhibitor | Fam108B inh | GSTO1 inh | GSTO1 confirm | others
Cc1ccc[n+](-c2nc3ccccc3nc2C(=C=[N-])C#N)c1 | -4 | 0 | -1 | 20 | -1 | 62* | 36*!
COc1cccc2c(=O)c3cccc(N)c3[nH]c12 | -8 | 13 | -7 | 22 | 12 | 67* | 14
CCN(CC)C(=N)/C(C#N)=N/Nc1ccccc1 | 4 | 4 | 0 | 12 | 3 | 5 | /
CCC(C(=O)NCCC(C)C)n1ccc2cc(S(=O)(=O)N3CCCCC3)ccc21 (stereo not given) | 2 | -3 | -2 | -7 | 0 | 2 | /
O=C(NNc1c(F)c(F)cc(F)c1F)C1CCN(S(=O)(=O)c2ccccc2F)CC1 | / | / | / | 4 | / | / | /
COC(=O)/C(=C/Nc1ccc(O)cc1)[N+](=O)[O-] | 10 | 16 | 10 | 31 | -3 | 75* | 6
CCc1nnc(NS(=O)(=O)c2ccc(NC(=O)c3cc(Cl)ccc3OC)cc2)s1 | 2 | -3 | -5 | -3 | -1 | -23 | /
Cn1nc(C(=O)OCC(=O)Nc2ccc(C(N)=O)cc2)c2ccccc2c1=O | / | / | / | 6 | / | / | /
CC(=O)N1CCN(S(=O)(=O)c2cccc(C(=O)NC3CC3)c2)CC1 | 5 | -2 | 0 | 9 | / | / | /
COC(=O)C1=C(C)N(CC2CCCO2)C(=O)/C1=C\c1ccc(O)cc1 (stereo not given) | -2 | -10 | -1 | -5 | -2 | 43* | 1
CCOC(=O)Cc1csc(NC(=O)NC2(C(F)(F)F)Oc3ccccc3O2)n1 | -1 | 5 | 2 | 6 | 5 | 22 | /
COc1cc(N)c(Cc2nccc3cc(OC)c(OC)cc23)cc1OC | -9 | -1 | -3 | 13 | -1 | 14 | /
Cc1cccc(NC(=S)N(CCCN2CCOCC2)Cc2ccco2)c1 | 2 | 0 | 0 | 3 | 1 | 6 | /
CS(=O)(=O)N1CCC(C(=O)Nc2ccccc2F)CC1 | 1 | -3 | 1 | 4 | -2 | 3 | /
COC(=O)CC1C(=O)NC2CCCCC2N1C(=O)CCl (stereo not given) | -6 | -4 | 1 | -15 | 1 | 54* | 79*
CCN(CC)S(=O)(=O)c1ccc(NN=C2CCN(C)CC2)c([N+](=O)[O-])c1 | -2 | 2 | 1 | 1 | 0 | 16 | /
O=C1c2ccccc2C(=O)c2c1oc(C(F)(F)F)c2C(=O)c1ccccc1 | -4 | 4 | -3 | 2 | 5 | 62* | 71*
O=C(C[n+]1cccc(NC(=O)c2ccccc2)c1)c1ccccc1 | 10 | -1 | -5 | 8 | 3 | 8 | /
